This note sets out measurements from PubChem BioAssay (NCI).

Where “and” joins values, the source holds several entries; their conditions need not be identical. Identical values can stand only once. About 83,000 compounds went through this panel and 20% of them were active in at least one assay; those are over-represented in the sample as a whole.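 48-hour exposure, single concentration, 96-well plates; percent growth endpoint where 0 means no net growth. Active: below 10.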 Calls of active or inactive are those of the source.

Among the test systems are HCT-15 colon; SNB-75 CNS; SNB-19 CNS; U251 CNS; PC-3 prostate; SK-MEL-5 melanoma; UACC-62 melanoma; LOX IMVI melanoma; SK-MEL-28 melanoma; SK-MEL-2 melanoma; EKVX NSCLC; SN12C renal; UO-31 renal; TK-10 renal; ACHN renal; CAKI-1 renal; A498 renal; CCRF-CEM leukemia; MOLT-4 leukemia; HT29 colon.
Holding throughout (assay): NCI-60 one-dose screen, 48 h (100 = growth as untreated, 0 = no growth, -100 = all killed)
Conditions in all cases: 10 µM unless noted

For `CC(C)Cc1ccc(C(C)C(=O)NCc2ccc(Cn3c(=O)sn(CCCCl)c3=O)cc2)cc1` (stereo not given), the growth in the assay on HCT-15 colon is 103% (inactive) and -35.9% (active); with SNB-75 CNS, 105% (inactive) and -18% (active); with SNB-19 CNS, 91.2% (inactive) and 49.8% (inactive); in the assay with U251 CNS, 95.6% (inactive) and 7.88% (active); in the assay on PC-3 prostate, 91.9% (inactive) and -69.6% (active); in the assay on SK-MEL-5 melanoma, 91.8% (inactive) and -78.1% (active). The growth is 92.6% (inactive) and -68.6% (active) in the assay on UACC-62 melanoma; 90.7% (inactive) and -93.1% (active) with LOX IMVI melanoma; 107% (inactive) and -71.8% (active) in the assay on SK-MEL-28 melanoma; 103% (inactive) and -3.28% (active) with SK-MEL-2 melanoma; 89.3% (inactive) and -64.7% (active) with EKVX NSCLC; 98.7% (inactive) and -60.5% (active) with SN12C renal. Also, the growth in the assay on UO-31 renal was 77% (inactive) and -100% (active); in the assay on TK-10 renal it was 88% (inactive) and -91.9% (active); in the assay with ACHN renal, 97.3% (inactive) and -100% (active); in the assay on CAKI-1 renal, 87.1% (inactive) and -86.6% (active); with A498 renal, 87.8% (inactive) and 55.6% (inactive); in the assay with CCRF-CEM leukemia, 53.4% (inactive) and 3.84% (active). In addition, the growth with MOLT-4 leukemia was 90.4% (inactive) and 0.866% (active).

On to `CCNC(=O)Nc1ccc(-c2nc3c(c(N4CCOC[C@@H]4C)n2)CCN(C2COC2)C3)cc1`, for which the growth was 60.3% (inactive) and 15.9% (inactive) in the assay on HCT-15 colon; 22.9% (inactive) and -33.2% (active) with SNB-75 CNS; 59.2% (inactive) and 15.7% (inactive) in the assay with SNB-19 CNS; 55.9% (inactive) and 7.52% (active) in the assay on U251 CNS; 26.6% (inactive) and 12.6% (inactive) with PC-3 prostate; 22.4% (inactive) and -26.4% (active) in the assay on SK-MEL-5 melanoma. Also, the growth with UACC-62 melanoma is 9.26% (active) and -20.5% (active); in the assay with LOX IMVI melanoma, 33.9% (inactive) and 1.39% (active); in the assay on SK-MEL-28 melanoma, 25.1% (inactive) and -5.25% (active); in the assay with SK-MEL-2 melanoma it was 41.7% (inactive); with EKVX NSCLC, 46.8% (inactive) and 17.4% (inactive); in the assay with SN12C renal, 36.1% (inactive) and 14.7% (inactive). Moreover, the growth in the assay on UO-31 renal was 21.8% (inactive) and -6.18% (active); with TK-10 renal it was 44.4% (inactive) and -22.3% (active); in the assay with ACHN renal, 34.6% (inactive) and 7.24% (active); in the assay on CAKI-1 renal it was 67.1% (inactive) and 0.578% (active); in the assay with A498 renal it was -24.1% (active) and -36.2% (active); in the assay with CCRF-CEM leukemia, 52.8% (inactive) and 12.2% (inactive). In addition, in the assay with MOLT-4 leukemia, the growth was 52.2% (inactive) and 8.79% (active).

For the compound `O=C(CN1CCN(c2cc3c(cc2F)c(=O)c(C(=O)O)cn3C2CC2)CC1)Nc1ccc(Cl)cc1`, the growth was 83% (inactive) and 92.3% (inactive) with HCT-15 colon; 57.9% (inactive) and 100% (inactive) with HT29 colon; 83.1% (inactive) and 90.9% (inactive) with SNB-19 CNS; 44.2% (inactive) and 102% (inactive) in the assay on U251 CNS; 80.1% (inactive) and 89.1% (inactive) in the assay with PC-3 prostate; 71.1% (inactive) and 83.5% (inactive) in the assay on SK-MEL-5 melanoma. The growth in the assay on UACC-62 melanoma is 63.6% (inactive) and 57.8% (inactive); in the assay on LOX IMVI melanoma it was 61.1% (inactive) and 72.4% (inactive); in the assay with SK-MEL-28 melanoma, 87.1% (inactive) and 84% (inactive); in the assay on SK-MEL-2 melanoma, 94.8% (inactive) and 106% (inactive); in the assay on EKVX NSCLC, 93.4% (inactive) and 92.3% (inactive); in the assay with UO-31 renal it was 7.15% (active) and 16% (inactive). The growth with TK-10 renal was 86.1% (inactive) and 127% (inactive); in the assay with ACHN renal it was 53.2% (inactive) and 84.4% (inactive); in the assay with CAKI-1 renal, 67.2% (inactive) and 77.6% (inactive); in the assay with A498 renal it was 68.6% (inactive) and 45.8% (inactive); in the assay on CCRF-CEM leukemia, 77.4% (inactive) and 92.6% (inactive).

With `COc1cc(NS(C)(=O)=O)ccc1Nc1c2ccccc2nc2c(C)cccc12`, the growth with HCT-15 colon is 7.59% (active) and 0.251% (active); in the assay with HT29 colon, -36.8% (active) and 0.935% (active); in the assay with SNB-19 CNS it was 19.8% (inactive) and 25.2% (inactive); in the assay with U251 CNS it was -3.95% (active) and -7.3% (active); in the assay on PC-3 prostate, 17.8% (inactive) and 28.4% (inactive); in the assay with SK-MEL-5 melanoma, -29.9% (active) and 2.9% (active). Besides, the growth with UACC-62 melanoma is 1.52% (active) and 23.3% (inactive); with SK-MEL-28 melanoma, 21.6% (inactive) and 21% (inactive); with SK-MEL-2 melanoma it was 20.4% (inactive) and 44.2% (inactive); in the assay with SN12C renal it was -8.74% (active) and 6.11% (active); in the assay on UO-31 renal, -22.1% (active) and -17.6% (active); in the assay with TK-10 renal, -39.5% (active) and -35.3% (active). Besides, the growth in the assay with ACHN renal was -60.1% (active) and -56.2% (active); in the assay on CAKI-1 renal, -35.7% (active) and -10.5% (active); with A498 renal, -44% (active) and -27.8% (active); in the assay with CCRF-CEM leukemia, -11% (active); in the assay on MOLT-4 leukemia, -12.1% (active) and -13.6% (active).

On to `N#CC(C#N)=C/C=C/c1cccc([N+](=O)[O-])c1`, for which the growth in the assay with HCT-15 colon is -6.94% (active) and -31.6% (active); with SNB-75 CNS, 68.2% (inactive) and 11.3% (inactive); in the assay with SNB-19 CNS, 51.3% (inactive) and 41.4% (inactive); in the assay on U251 CNS, 10% (inactive) and -22.7% (active); in the assay with PC-3 prostate it was 14.5% (inactive) and 0.0705% (active); in the assay with SK-MEL-5 melanoma, 8.16% (active) and -10.6% (active). In addition, the growth was -51.7% (active) and -61.6% (active) in the assay on UACC-62 melanoma; -29.1% (active) and -78.9% (active) in the assay on LOX IMVI melanoma; 5.56% (active) and -41.8% (active) with SK-MEL-28 melanoma; 20.6% (inactive) and -14.1% (active) with SK-MEL-2 melanoma; 45.5% (inactive) and 2.6% (active) in the assay with EKVX NSCLC; -21.7% (active) and -30.1% (active) with SN12C renal. The growth with UO-31 renal was -16.6% (active) and -82.4% (active); in the assay with TK-10 renal, 7.02% (active) and -19.4% (active); with ACHN renal it was -22.1% (active) and -59.7% (active); in the assay on CAKI-1 renal it was 10.6% (inactive) and -24.8% (active); with A498 renal, 94.4% (inactive) and 2.43% (active); with CCRF-CEM leukemia it was 2.18% (active) and 1.1% (active). For the same compound, the growth with MOLT-4 leukemia was -1.02% (active) and 3.93% (active).

With `CNc1cc(-c2cccc(OC(F)(F)F)c2)nc2ccc(N3CCCC3)cc12`, the growth in the assay on HCT-15 colon was 13.5% (inactive) and -8.32% (active) and 3.05% (active); in the assay on HT29 colon, 5.99% (active) and 1.66% (active) and 1.06% (active); in the assay with SNB-19 CNS, 18.7% (inactive) and 12.2% (inactive) and 16.2% (inactive); in the assay with U251 CNS it was -42.1% (active) and -81.2% (active) and -79.4% (active); in the assay with PC-3 prostate it was -72% (active) and 8.8% (active) and 13.1% (inactive); with SK-MEL-5 melanoma it was -77.4% (active) and -88.7% (active) and -70.6% (active). Moreover, the growth in the assay with UACC-62 melanoma was -71.8% (active) and -74.8% (active) and -72.1% (active); in the assay on LOX IMVI melanoma it was -64.1% (active) and -93.8% (active) and -90.1% (active); in the assay on SK-MEL-28 melanoma it was -66.3% (active) and -82.3% (active) and -64.4% (active); in the assay on SK-MEL-2 melanoma, 85.6% (inactive) and -78.5% (active) and -74.4% (active); with EKVX NSCLC, 84.1% (inactive) and 39.2% (inactive) and 11.9% (inactive); in the assay on UO-31 renal, 7.85% (active) and -81.2% (active) and 26.1% (inactive). In addition, the growth in the assay on TK-10 renal is -55% (active) and -45.4% (active) and -12% (active); in the assay on ACHN renal it was -99.6% (active) and -99.5% (active) and -98.9% (active); in the assay on CAKI-1 renal, 68.2% (inactive) and -88.8% (active) and -50.9% (active); with A498 renal it was 77.2% (inactive) and 45.9% (inactive) and 47.7% (inactive); in the assay on CCRF-CEM leukemia, -36.5% (active) and -23.4% (active) and -0.147% (active); with MOLT-4 leukemia, -38.6% (active) and -30.7% (active) and 2.3% (active).

As for `CN(C)CCC(=O)c1ccc(Cl)cc1`, the growth is 111% (inactive) and 116% (inactive) in the assay with HCT-15 colon; 106% (inactive) and 100% (inactive) with HT29 colon; 95% (inactive) and 109% (inactive) with SNB-19 CNS; 113% (inactive) and 111% (inactive) with U251 CNS; 92.5% (inactive) and 103% (inactive) in the assay on PC-3 prostate; 103% (inactive) and 112% (inactive) in the assay with SK-MEL-5 melanoma. In addition, the growth in the assay with UACC-62 melanoma was 98.5% (inactive) and 101% (inactive); in the assay on LOX IMVI melanoma it was 113% (inactive) and 92.2% (inactive); in the assay on SK-MEL-28 melanoma, 107% (inactive) and 115% (inactive); in the assay with SK-MEL-2 melanoma, 115% (inactive) and 118% (inactive); in the assay with EKVX NSCLC, 115% (inactive) and 124% (inactive); in the assay with SN12C renal, 97.9% (inactive) and 102% (inactive). For the same compound, the growth with UO-31 renal was 87.3% (inactive) and 95.4% (inactive); in the assay with TK-10 renal, 105% (inactive) and 119% (inactive); in the assay on ACHN renal, 114% (inactive) and 105% (inactive); in the assay with CAKI-1 renal, 102% (inactive) and 106% (inactive); with A498 renal it was 121% (inactive) and 114% (inactive); in the assay on CCRF-CEM leukemia, 93.2% (inactive) and 73.9% (inactive). The growth in the assay with MOLT-4 leukemia was 94.7% (inactive) and 93.5% (inactive).

As for `O=C1OC(Oc2ccc(Br)cc2)(c2ccccc2)c2ccccc21` (stereo not given), the growth in the assay on HCT-15 colon is 69.6% (inactive) and 58.6% (inactive); in the assay with HT29 colon, 74.6% (inactive) and 70.6% (inactive); in the assay on SNB-19 CNS it was 88.8% (inactive) and 102% (inactive); in the assay with U251 CNS, 78.9% (inactive) and 58.5% (inactive); in the assay on PC-3 prostate it was 80.7% (inactive) and 63.6% (inactive); in the assay on SK-MEL-5 melanoma, 97.3% (inactive). For the same compound, the growth in the assay on UACC-62 melanoma was 73.8% (inactive) and 83.9% (inactive); in the assay on LOX IMVI melanoma, 77.5% (inactive) and 83.2% (inactive); in the assay on SK-MEL-28 melanoma it was 101% (inactive) and 120% (inactive); in the assay on EKVX NSCLC, 96.4% (inactive) and 82.2% (inactive); in the assay on SN12C renal it was 87.8% (inactive) and 98.2% (inactive); in the assay on UO-31 renal it was 72.4% (inactive) and 89.3% (inactive). Moreover, the growth is 89.4% (inactive) and 86.2% (inactive) in the assay on TK-10 renal; 83.6% (inactive) and 80.3% (inactive) in the assay with ACHN renal; 17.9% (inactive) and 0.588% (active) with CAKI-1 renal; 70.1% (inactive) and 46.1% (inactive) in the assay on CCRF-CEM leukemia; 77.4% (inactive) in the assay on MOLT-4 leukemia.
